Laboratory results: PubChem BioAssay
The source made the active and inactive calls.

How the values were obtained:
[1] = tested on: PRMT1 (protein arginine N-methyltransferase 1); assay: small molecules binding arginine methyltransferase PRMT1 – biochemical, small-molecule microarray, 635 nm fluorescence, primary screen (AID 1088); settings: higher = more signal;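 note: binding of Prmt1 protein to compounds spotted on small-molecule microarray slides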
[2] = growth effects on S. cerevisiae YJM789 – YJM789 clinical isolate, OD600, 24 h, basal, primary screen (AID 1089); settings: higher = more signal, called active from +8 up or from −8 down;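 note: growth of clinical yeast isolate S. cerevisiae YJM 789 seeded 1000 cells per well; test concentration not given here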
[3] = S. pombe growth modifiers, basal conditions – strain 972, OD600, 24 h, no modulator, primary screen (AID 1090);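 note: basal condition with compound alone and no growth modifier present; test concentration not given here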; settings: S. pombe 972 growth, higher = more signal, called active from +8 up or from −8 down
[4] = budding yeast growth modifiers under rapamycin – strain BY4716, OD600, 96 h, primary screen (AID 1091); note: test concentration not given here; settings: S. cerevisiae BY4716 + rapamycin, higher = more signal, called active from +8 up or from −8 down
[5] = molecular target: Torsin-1A-interacting protein 2 (Homo sapiens) (UniProt Q8NFQ8); assay: small molecules binding lysate-expressed LULL1 – cell lysate, human LULL1 lysate, 635/667 nm fluorescence, primary screen (AID 1092); settings: small-molecule microarray, hLULL1 lysate binding, 635 nm fluorescence; higher = more signal;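 note: probe is lysate of COS7 cells overexpressing human LULL1; score merges per-feature 667 nm fluorescence with signal-to-noise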
[6] = optical density change of DRC41 E. coli – strain DRC41, OD650, 24 h, E. coli filamentation project, primary screen (AID 1093);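 note: MC1000 strain lacking acrAB efflux and sulA so SOS filamentation is blocked; test concentration not given here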; settings: E. coli DRC41 growth, higher = more signal, called active from +8 up or from −8 down
[7] = probe aLefty2 binding to arrayed compounds – biochemical, biotinylated probe, 635/667 nm fluorescence, primary screen (AID 1094); settings: small-molecule microarray, higher = more signal;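 note: score merges spot fluorescence near 667 nm with spot signal-to-noise ratio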
[8] = tested on: Noggin (protein binding on small-molecule microarray); assay: small molecules binding Noggin protein – biochemical, 635/667 nm fluorescence, primary screen (AID 1095); settings: 635 nm fluorescence, higher = more signal;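 note: score merges 667 nm feature fluorescence with signal to noise over triplicate slides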
[9] = molecular target: Neurogenic locus notch homolog protein 3 (Homo sapiens) (UniProt Q9UM47); assay: small molecules binding NOTCH3 protein – biochemical, 635/667 nm fluorescence, primary screen (AID 1096); settings: small-molecule microarray, 635 nm fluorescence, higher = more signal
[10] = probe aEGFR binding to arrayed compounds – biochemical, biotinylated probe, 635/667 nm fluorescence, primary screen (AID 1097); settings: small-molecule microarray, higher = more signal;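 note: probe is a biotinylated anti-EGFR antibody binding compounds printed on slides; score combines fluorescence near 667 nm and signal to noise of each spot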
[11] = tested on: Plasmodium falciparum Sir2 (PF13_0152, Sir2A); assay: Plasmodium falciparum Sir2A binding compounds – biochemical, small-molecule microarray, 635 nm fluorescence, primary screen (AID 1098); settings: fluorescence 635 nm, higher = more signal;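 note: score merges spot fluorescence intensity with its signal-to-noise ratio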
[12] = probe aDKK1 binding to arrayed compounds – biochemical, biotinylated probe, 635/667 nm fluorescence, primary screen (AID 1099); settings: small-molecule microarray, higher = more signal;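 note: score merges 667nm spot fluorescence with signal to noise across triplicate slides; reference of the scale not given here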
[13] = probe aCHRDL2 binding to arrayed compounds – biochemical, biotinylated probe, 635/667 nm fluorescence, primary screen (AID 1100); settings: small-molecule microarray, higher = more signal
[14] = change in splice reporter luminescence, either direction, cell-based, HEK293, spliceosome inhibition project, primary screen (AID 1101); settings: HEK293 splicing luciferase reporter, 24 h, higher = more signal, called active from +8 up or from −8 down;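 note: HEK293 cells carrying a splicing-competent luciferase reporter gene; test concentration not given here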
[15] = molecular target: Fibroblast growth factor 10 (Homo sapiens) (UniProt O15520); assay: compounds binding fibroblast growth factor 10 – biochemical, small-molecule microarray, 635 nm fluorescence, primary screen (AID 1102); settings: FGF10 binding, fluorescence 635 nm, higher = more signal
[16] = tested on: glycogen synthase kinase-3 (GSK3A per assay name; protocol says GSK3B); assay: compounds binding glycogen synthase kinase-3 – biochemical, small-molecule microarray, 635 nm fluorescence, GSK3A, primary screen (AID 1103); settings: fluorescence 635 nm, higher = more signal; note: the record names both GSK3A and GSK3B
[17] = molecular target: Epidermal growth factor receptor (Homo sapiens) (UniProt P00533); assay: compounds binding epidermal growth factor receptor – biochemical, small-molecule microarray, 635 nm fluorescence, primary screen (AID 1104); settings: EGFR binding, higher = more signal;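 note: score merges 667 nm emission intensity with spot signal to noise over triplicate slides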
[18] = molecular target: Follistatin-related protein 3 (Homo sapiens) (UniProt O95633); assay: compounds binding follistatin-related protein 3 – biochemical, small-molecule microarray, 635 nm fluorescence, primary screen (AID 1105); settings: FSTL3 binding, higher = more signal;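 note: score merges emission near 667 nm and signal to noise per printed spot across three slides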
[19] = molecular target: Dickkopf-related protein 1 (Homo sapiens) (UniProt O94907); assay: small molecules binding DKK1 protein – biochemical, small-molecule microarray, 635 nm fluorescence scan, primary screen (AID 1106); settings: higher = more signal;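 note: score merges emission near 667 nm with signal to noise over three replicate slides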
[20] = tested on: Inhibin beta A chain (activin A); assay: small molecules binding activin A – biochemical, small-molecule microarray, 635 nm fluorescence scan, primary screen (AID 1107); settings: INHBA, higher = more signal;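 note: mouse activin A protein probed at 4.33 µg/mL on printed slides; score merges bound-protein fluorescence near 667 nm with spot signal-to-noise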

Sequence of Follistatin-related protein 3 (Homo sapiens) (O95633 whole entry, looked up): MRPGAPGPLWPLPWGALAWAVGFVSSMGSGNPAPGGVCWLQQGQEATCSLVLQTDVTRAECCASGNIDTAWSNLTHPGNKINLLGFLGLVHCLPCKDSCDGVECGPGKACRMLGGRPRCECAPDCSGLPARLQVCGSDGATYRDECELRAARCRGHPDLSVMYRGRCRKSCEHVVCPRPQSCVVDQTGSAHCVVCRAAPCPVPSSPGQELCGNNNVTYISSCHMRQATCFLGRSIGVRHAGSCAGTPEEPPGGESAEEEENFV
Sequence of Torsin-1A-interacting protein 2 (Homo sapiens) (Q8NFQ8 whole entry, looked up): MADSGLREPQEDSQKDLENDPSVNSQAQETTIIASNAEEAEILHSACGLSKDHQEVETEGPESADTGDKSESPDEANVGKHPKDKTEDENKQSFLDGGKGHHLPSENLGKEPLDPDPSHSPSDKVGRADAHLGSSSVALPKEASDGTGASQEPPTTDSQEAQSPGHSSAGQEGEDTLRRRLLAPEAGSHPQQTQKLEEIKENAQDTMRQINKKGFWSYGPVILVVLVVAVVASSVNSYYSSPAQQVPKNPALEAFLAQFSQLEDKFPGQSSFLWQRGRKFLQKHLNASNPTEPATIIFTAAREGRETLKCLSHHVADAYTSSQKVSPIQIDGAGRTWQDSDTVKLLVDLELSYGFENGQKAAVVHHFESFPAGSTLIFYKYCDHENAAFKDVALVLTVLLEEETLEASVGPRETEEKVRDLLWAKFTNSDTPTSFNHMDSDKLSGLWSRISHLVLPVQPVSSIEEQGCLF
Sequence of Epidermal growth factor receptor (Homo sapiens) (P00533 whole entry, looked up): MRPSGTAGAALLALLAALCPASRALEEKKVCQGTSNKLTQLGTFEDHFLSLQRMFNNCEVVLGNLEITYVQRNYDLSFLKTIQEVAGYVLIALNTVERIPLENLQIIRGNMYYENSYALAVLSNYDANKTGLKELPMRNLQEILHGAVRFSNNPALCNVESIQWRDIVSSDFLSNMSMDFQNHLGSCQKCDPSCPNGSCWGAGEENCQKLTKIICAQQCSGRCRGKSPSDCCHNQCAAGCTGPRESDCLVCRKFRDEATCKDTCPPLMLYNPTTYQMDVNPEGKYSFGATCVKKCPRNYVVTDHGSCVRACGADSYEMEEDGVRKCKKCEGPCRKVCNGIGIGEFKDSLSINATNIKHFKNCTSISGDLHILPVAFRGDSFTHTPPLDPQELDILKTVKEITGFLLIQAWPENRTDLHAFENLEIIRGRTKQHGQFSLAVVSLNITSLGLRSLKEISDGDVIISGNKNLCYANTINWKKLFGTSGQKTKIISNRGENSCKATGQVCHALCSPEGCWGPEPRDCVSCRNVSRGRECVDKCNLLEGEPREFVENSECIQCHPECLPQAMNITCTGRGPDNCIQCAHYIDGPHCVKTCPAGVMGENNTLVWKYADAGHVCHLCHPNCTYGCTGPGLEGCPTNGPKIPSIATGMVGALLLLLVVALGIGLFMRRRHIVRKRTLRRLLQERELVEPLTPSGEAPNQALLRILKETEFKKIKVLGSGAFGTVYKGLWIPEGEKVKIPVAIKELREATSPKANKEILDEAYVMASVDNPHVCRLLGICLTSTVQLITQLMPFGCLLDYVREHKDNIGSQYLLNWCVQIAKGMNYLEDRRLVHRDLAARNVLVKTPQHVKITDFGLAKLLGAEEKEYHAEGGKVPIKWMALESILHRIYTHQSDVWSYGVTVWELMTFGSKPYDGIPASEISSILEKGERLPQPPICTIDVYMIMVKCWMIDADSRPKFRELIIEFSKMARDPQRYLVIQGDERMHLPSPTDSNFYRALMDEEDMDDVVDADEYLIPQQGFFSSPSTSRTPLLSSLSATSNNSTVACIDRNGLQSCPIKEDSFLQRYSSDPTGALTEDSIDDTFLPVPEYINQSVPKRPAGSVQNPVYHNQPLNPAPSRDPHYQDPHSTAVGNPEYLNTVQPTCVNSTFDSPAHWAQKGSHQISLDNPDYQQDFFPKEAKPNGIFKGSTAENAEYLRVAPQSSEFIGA
Sequence of Neurogenic locus notch homolog protein 3 (Homo sapiens) (Q9UM47 whole entry, looked up): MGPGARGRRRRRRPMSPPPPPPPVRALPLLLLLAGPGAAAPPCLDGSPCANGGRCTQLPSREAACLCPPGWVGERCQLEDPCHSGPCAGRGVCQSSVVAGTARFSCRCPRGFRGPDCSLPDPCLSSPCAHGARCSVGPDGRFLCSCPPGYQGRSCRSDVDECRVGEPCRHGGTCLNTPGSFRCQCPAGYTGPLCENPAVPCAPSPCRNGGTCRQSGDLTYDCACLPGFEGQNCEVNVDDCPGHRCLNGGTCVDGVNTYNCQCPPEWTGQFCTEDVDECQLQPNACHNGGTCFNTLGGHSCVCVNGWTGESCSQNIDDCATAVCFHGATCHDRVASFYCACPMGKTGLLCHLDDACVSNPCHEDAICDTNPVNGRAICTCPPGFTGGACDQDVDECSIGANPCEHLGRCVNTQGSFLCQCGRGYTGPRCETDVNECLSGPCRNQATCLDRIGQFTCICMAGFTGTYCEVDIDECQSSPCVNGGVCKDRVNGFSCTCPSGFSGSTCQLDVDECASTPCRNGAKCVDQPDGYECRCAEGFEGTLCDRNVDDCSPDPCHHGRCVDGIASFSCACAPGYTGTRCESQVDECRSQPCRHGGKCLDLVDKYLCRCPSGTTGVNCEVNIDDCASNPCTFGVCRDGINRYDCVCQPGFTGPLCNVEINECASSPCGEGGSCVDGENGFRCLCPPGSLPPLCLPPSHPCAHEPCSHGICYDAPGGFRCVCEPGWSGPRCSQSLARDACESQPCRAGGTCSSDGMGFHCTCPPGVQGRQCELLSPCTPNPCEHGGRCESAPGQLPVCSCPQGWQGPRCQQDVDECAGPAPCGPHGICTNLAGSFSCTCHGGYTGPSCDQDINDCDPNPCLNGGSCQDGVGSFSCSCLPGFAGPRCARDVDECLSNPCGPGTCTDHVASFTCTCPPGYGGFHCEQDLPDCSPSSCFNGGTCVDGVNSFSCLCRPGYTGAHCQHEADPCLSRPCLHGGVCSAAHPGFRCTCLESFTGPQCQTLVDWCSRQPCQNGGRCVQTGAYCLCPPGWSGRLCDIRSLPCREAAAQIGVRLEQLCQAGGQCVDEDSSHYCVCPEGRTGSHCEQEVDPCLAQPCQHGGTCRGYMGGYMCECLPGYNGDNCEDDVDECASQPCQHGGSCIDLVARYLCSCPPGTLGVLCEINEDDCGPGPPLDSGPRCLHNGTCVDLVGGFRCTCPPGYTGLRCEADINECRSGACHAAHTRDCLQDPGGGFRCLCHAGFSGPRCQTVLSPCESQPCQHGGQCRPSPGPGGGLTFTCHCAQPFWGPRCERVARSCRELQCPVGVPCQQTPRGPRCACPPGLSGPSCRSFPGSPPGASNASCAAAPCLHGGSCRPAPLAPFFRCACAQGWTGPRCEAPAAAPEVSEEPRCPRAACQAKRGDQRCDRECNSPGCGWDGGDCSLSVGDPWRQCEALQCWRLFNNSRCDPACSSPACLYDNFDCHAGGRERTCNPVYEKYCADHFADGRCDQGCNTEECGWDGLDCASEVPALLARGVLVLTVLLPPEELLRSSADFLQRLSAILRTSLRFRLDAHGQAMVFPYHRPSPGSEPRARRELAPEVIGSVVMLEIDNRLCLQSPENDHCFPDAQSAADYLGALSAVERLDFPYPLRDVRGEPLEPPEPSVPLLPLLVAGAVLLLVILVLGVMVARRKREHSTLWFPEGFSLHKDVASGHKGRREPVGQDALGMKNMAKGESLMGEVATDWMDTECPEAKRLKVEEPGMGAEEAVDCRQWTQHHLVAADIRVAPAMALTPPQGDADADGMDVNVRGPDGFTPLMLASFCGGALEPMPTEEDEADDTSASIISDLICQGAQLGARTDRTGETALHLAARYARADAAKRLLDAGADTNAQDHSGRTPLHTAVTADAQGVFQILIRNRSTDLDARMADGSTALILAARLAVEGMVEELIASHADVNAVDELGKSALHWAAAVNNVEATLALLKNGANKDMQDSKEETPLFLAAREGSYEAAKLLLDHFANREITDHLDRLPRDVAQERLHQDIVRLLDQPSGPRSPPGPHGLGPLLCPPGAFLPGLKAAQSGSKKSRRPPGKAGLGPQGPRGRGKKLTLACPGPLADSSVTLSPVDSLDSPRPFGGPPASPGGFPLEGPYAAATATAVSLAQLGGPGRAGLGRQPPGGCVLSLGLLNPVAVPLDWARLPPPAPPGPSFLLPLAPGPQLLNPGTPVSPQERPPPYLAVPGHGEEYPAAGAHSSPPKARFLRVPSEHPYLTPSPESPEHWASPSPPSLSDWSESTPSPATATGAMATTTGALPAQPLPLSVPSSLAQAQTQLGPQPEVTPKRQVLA
Sequence of Dickkopf-related protein 1 (Homo sapiens) (O94907 whole entry, looked up): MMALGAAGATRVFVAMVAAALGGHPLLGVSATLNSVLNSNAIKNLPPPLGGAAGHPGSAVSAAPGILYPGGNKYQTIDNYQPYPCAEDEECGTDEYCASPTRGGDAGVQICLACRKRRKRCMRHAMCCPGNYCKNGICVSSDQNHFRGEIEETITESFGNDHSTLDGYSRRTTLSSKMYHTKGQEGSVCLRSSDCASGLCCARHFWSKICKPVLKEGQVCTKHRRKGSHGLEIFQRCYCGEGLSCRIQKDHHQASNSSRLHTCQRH
Sequence of Fibroblast growth factor 10 (Homo sapiens) (O15520 whole entry, looked up): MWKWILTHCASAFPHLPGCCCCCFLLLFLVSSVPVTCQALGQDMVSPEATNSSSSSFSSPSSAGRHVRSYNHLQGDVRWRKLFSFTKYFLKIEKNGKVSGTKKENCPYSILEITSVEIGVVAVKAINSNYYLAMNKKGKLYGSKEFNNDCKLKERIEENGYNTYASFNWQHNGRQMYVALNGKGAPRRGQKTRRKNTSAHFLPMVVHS

| Compound | composite z-score [1] | z-score [2] | z-score [3] | z-score [4] | composite z-score [5] | z-score [6] | composite z-score [7] | composite z-score [8] | composite z-score [9] | composite z-score [10] | composite z-score [11] | composite z-score [12] | composite z-score [13] | z-score [14] | composite z-score [15] | composite z-score [16] | composite z-score [17] | composite z-score [18] | composite z-score [19] | composite z-score [20] |
| --- | --- | --- | --- | --- | --- | --- | --- | --- | --- | --- | --- | --- | --- | --- | --- | --- | --- | --- | --- | --- |
| CN(C)CCCC[C@@H]1NC(=O)[C@H]2C[C@@H](C(=O)NCCCCCN)[C@@H](c3cccc(OCCO)c3)N2C1=O | 1.54 | -0.717 (inactive) | -5.79 (inactive) | -0.503 (inactive) | 2.26 | 1.04 (inactive) | 0.801 | 1.38 | 0.339 | 0.374 | 1.11 | 1.33 | 1.04 | 0.0522 (inactive) | 1.2 | 1.06 | 0.0076 | 0.0876 | 0.453 | 1.41 |
| C=CCNC(=O)[C@@H]1[C@H]2C(=O)O[C@H](c3ccccc3)[C@H](c3ccccc3)N2[C@H](c2ccc(OCCO)cc2)[C@@]12C(=O)N(C(=O)OCCOC)c1ccc(C#CCC(C(=O)OC)C(=O)OC)cc12 | 1.54 | 1.05 (inactive) | 0.552 (inactive) | 5.79 (inactive) | 2.39 | -0.0236 (inactive) | 0.0398 | 1.18 | 1.03 | 0.23 | 1.32 | 0.951 | 0.328 | 1.01 (inactive) | 1.07 | 1.28 | 0.719 | 1.1 | 1.29 | -0.0578 |
| CO[C@H]1O[C@H](CO)[C@@H](OC(=O)Nc2ccc(Br)cc2)[C@@H]2OC(=O)[C@H](Cc3cccc(Br)c3)C/C=C/C[C@@H](Cc3cccc(Br)c3)C(=O)O[C@@H]12 | 0.0859 | -0.163 (inactive) | -2.81 (inactive) | 30.3 (active) | 0.763 | 1.26 (inactive) | -0.112 | 0.594 | 0.911 | -0.0828 | 0.272 | -0.157 | 0.179 | -0.838 (inactive) | 0.383 | -1.05 | -0.461 | 0.285 | -0.0367 | 0.0396 |
| COC(=O)[C@@]1(Cc2ccccc2)[C@H]2c3cc(C(=O)N(C)C)n(CCc4c[nH]c5ccc(O)cc45)c3C[C@H]2CN1C(=O)c1ccccc1 | 0.937 | -1.09 (inactive) | 1.25 (inactive) | 0.405 (inactive) | 3.11 | 0.488 (inactive) | 0.583 | 0.626 | 0.751 | -0.0234 | 0.0625 | 0.665 | 1.2 | -1.99 (inactive) | 0.288 | 0.435 | 0.121 | 0.594 | -0.0414 | 1.3 |
| CCCCCCCCCCC(O)C1C=CC2C(=O)NC(=O)C2N1Nc1ccc(Cl)cc1Cl (stereo not given) | 0.355 | 1.52 (inactive) | -0.451 (inactive) | 0.309 (inactive) | 1.8 | -2.39 (inactive) | -0.0769 | -0.729 | 0.102 | -0.137 | -0.856 | -0.214 | 0.935 | -0.723 (inactive) | -0.127 | -0.535 | -0.724 | -0.88 | -1.04 | 1.14 |
| CC(C)CCC[C@@H](C)[C@H]1CC[C@@]2(C)C3=C(CC[C@]12C)[C@@]1(C)CC[C@H](OC(=O)c2ccc(C(F)(F)F)nc2)C(C)(C)C1CC3 (stereo not given in full) | -0.431 | -1.64 (inactive) | -0.769 (inactive) | -0.455 (inactive) | 0.282 | 3.05 (inactive) | -0.233 | 0.52 | 0.483 | -0.1 | 0.22 | -0.514 | -0.491 | -0.895 (inactive) | 0.595 | 0.714 | 0.471 | 0.627 | 0.418 | -0.0544 |
| CC1CC/C=C\[C@H]2OC34C=CCN(Cc5ccccc5)C(=O)[C@H]3N(C(C)CO)C(=O)[C@@H]4C2C(=O)O1 (stereo not given in full) | -0.938 | -0.875 (inactive) | -1.48 (inactive) | -0.577 (inactive) | 0.44 | 0.524 (inactive) | -0.092 | 0.392 | 0.158 | -0.0916 | -0.588 | -0.169 | -0.506 | 0.441 (inactive) | 0.0204 | -0.444 | -0.492 | 0.196 | 0.33 | 0.951 |
| O=C1C2C=CC(C(O)C=Cc3ccc([N+](=O)[O-])cc3)N(Nc3ccccc3F)C2C(=O)N1c1ccccc1 (stereo not given) | 1.57 | 0.612 (inactive) | 2.1 (inactive) | 1.47 (inactive) | 3.1 | -1.04 (inactive) | 0.0511 | 0.0689 | 0.994 | 0.293 | 0.808 | 0.468 | 0.831 | 0.755 (inactive) | 1.13 | 1.28 | 0.464 | 1.13 | 0.0328 | 1.08 |
| CC(C)[Si](C#CCCCC#N)(O[C@H](c1ccccc1)c1cn(Cc2cccc(Cl)c2)nn1)C(C)C | 1.52 | -0.135 (inactive) | -0.483 (inactive) | -3.21 (inactive) | 1.42 | 1.79 (inactive) | 0.0322 | 0.342 | 1.13 | 0.0363 | 0.397 | -0.0654 | -0.594 | -1.64 (inactive) | 0.483 | 1.18 | 0.376 | 1.11 | 0.968 | -0.018 |
| N#Cc1ccc(C(O)C2C=CC3C(=O)N(c4ccccc4)C(=O)C3N2Nc2ccccc2F)cc1 (stereo not given) | 0.713 | -0.413 (inactive) | 0.135 (inactive) | -0.851 (inactive) | 2.93 | 0.246 (inactive) | -0.113 | 0.339 | 0.972 | 0.0262 | 1.65 | -0.0589 | 0.267 | -1.37 (inactive) | 0.877 | 0.849 | 0.77 | 0.746 | -0.116 | 0.299 |
